In one assay the target is Albumin (Bos taurus) (UniProt P02769). In words: bovine serum albumin binders on microarray, profiling panel, artefact control for SMM control protein annotation, biochemical, small-molecule microarray, Alexa647 label, 635/667 nm fluorescence (AID 1118).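 Note: score merges 667 nm emission intensity and signal-to-noise per printed compound spot.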 Particulars: BSA-A647 binding, fluorescence 635 nm, higher = more signal.
The nature of assay [1]: small-molecule microarray binders of probe aXIP, primary screen, biochemical, NeuroSMM set, 635/667 nm fluorescence (AID 1119).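 Note: probe is the protein aXip251-270 applied at 1 µg/mL to compound-printed slides; binding of probe to printed compounds measured as 667 nm fluorescence plus signal to noise.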 To be noted: higher = more signal, called active from +8 up or from −8 down.
Assay [2] can be described thus: small-molecule binders of probe aNOTCH3, primary screen, biochemical, small-molecule microarray, 635/667 nm fluorescence (AID 1120).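 Note: probe is a biotin-tagged antibody raised against NOTCH3 rather than NOTCH3 protein; score merges spot fluorescence near 667 nm with spot signal to noise.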 To be noted: higher = more signal.
A short description of assay [3]: small-molecule binders of probe aNOTCH2, primary screen, biochemical, small-molecule microarray, 635/667 nm fluorescence (AID 1121).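 Note: score merges feature fluorescence read at 667 nm with its signal to noise.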 Particulars: higher = more signal.
The target in assay [4] is Carbonic anhydrase 2 (Homo sapiens) (UniProt P00918). The experiment in a line: CAII small-molecule binders, profiling panel, biochemical, small-molecule microarray, Alexa647-labelled CAII (AID 1122). Particulars: CAII-A647 binding fluorescence, higher = more signal.
Assay [5] in a line: COS7 lysate on small-molecule microarray, probe aHis, 635 nm (AID 1123).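 Note: z-score combines 667nm fluorescence intensity with signal-to-noise per printed compound spot.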 Particulars: COS7 cell lysate, fluorescence, higher = more signal.
The nature of assay [6]: compound binding in COS7 lysate, probe aLAP1, primary screen, cell lysate, small-molecule microarray (AID 1124).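 Note: lysate comes from COS7 cells expressing LAP1 and is applied at 0.3 µg/mL; score merges spot fluorescence near 667 nm with signal-to-noise over triplicate slides.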 To be noted: probe aLAP1, fluorescence, higher = more signal.
The subject of a further assay is Sam68 (KHDRBS1). The experiment in a line: Sam68 small-molecule binders, primary screen, biochemical, small-molecule microarray, 635 nm fluorescence (AID 1125).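 Note: score merges 667 nm channel intensity with signal to noise over triplicate slides.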 Particulars: small-molecule microarray binding, higher = more signal.
Assay [7] relates to Chordin-like protein 2 (CHRDL2). In words: CHRDL2 small-molecule binders, primary screen, biochemical, small-molecule microarray, 635 nm fluorescence (AID 1126).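 Note: printed compound slides probed with Chrdl2 protein at 4 µg/mL for 1 h at 4 C; score merges 667 nm emission intensity with signal to noise over three replicate slides.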 Particulars: small-molecule microarray binding, fluorescence 635 nm; higher = more signal.
Assay [8] deals with Concanavalin-A (Canavalia ensiformis) (UniProt P02866). The experiment in a line: ConA small-molecule binders, primary screen, artefact control for SMM control protein annotation, biochemical, small-molecule microarray, Alexa647 label, 635 nm (AID 1127).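 Note: z combines 667 nm emission intensity with signal-to-noise across three replicate slides.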 To be noted: ConA-A647 binding fluorescence, higher = more signal.
Sequence of Concanavalin-A (Canavalia ensiformis) (P02866 whole entry, looked up): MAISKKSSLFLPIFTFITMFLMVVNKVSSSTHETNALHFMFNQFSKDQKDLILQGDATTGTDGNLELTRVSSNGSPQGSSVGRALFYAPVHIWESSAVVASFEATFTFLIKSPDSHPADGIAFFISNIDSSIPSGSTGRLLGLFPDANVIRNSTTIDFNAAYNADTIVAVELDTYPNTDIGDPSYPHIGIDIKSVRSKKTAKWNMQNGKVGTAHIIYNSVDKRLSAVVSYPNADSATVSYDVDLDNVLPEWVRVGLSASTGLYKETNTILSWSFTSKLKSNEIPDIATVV

SMILES strings stand for the structures. Activity calls are given as the source filed them.

Sequence of Albumin (Bos taurus) (P02769 whole entry, looked up): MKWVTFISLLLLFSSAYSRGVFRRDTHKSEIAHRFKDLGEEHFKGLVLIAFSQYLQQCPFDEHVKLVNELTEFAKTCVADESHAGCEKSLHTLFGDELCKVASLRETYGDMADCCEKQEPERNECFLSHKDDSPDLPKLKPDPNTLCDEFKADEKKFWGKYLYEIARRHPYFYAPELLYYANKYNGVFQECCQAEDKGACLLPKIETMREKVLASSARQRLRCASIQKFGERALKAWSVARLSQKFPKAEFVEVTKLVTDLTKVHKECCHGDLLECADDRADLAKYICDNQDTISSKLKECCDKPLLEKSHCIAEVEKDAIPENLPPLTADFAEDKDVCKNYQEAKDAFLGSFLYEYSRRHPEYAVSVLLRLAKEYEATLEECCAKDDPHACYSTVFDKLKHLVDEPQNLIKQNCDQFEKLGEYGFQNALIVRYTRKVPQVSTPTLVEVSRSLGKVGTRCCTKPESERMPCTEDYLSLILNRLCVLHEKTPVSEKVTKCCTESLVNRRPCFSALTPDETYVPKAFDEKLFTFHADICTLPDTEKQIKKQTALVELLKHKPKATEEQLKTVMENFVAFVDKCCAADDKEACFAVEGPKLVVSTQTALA

For the molecule `COc1ccc(C(=O)Nc2ccc3c(c2)[C@@]2(O[C@H](CCO)[C@@H]([Si](C)(C)c4ccc(OC)cc4)[C@@H]2C)C(=O)N3Cc2ccccc2)cc1`, the composite z-score with Albumin (Bos taurus) was -0.351; in assay [2], -0.0647; in assay [3] it was -0.0357; in [4], 0.124; in assay [5], 0.88; in [6], 0.556. Besides, the composite z-score was found to be 0.973 with Sam68 (KHDRBS1), 0.268 in assay [7] and 0.637 in assay [8]. Also, the composite Z-score in assay [1] is 0.004 (inactive).

Regarding `CCCCCCc1nc(Cc2cc(OC)c(OC)c(OC)c2)cc2c1[Si](C(C)C)(C(C)C)O[C@H]2c1ccccc1`, the composite z-score with Albumin (Bos taurus) was -0.261; in assay [2], -0.0647; in [3] it was -0.166; in assay [4], -0.117; in [5] it was -0.327; in [6], -0.589. Also, the figures for the composite z-score (in the assay on Sam68 (KHDRBS1); in assay [7]; in [8]) were 0.523, 0.52 and 0.118, respectively. Moreover, in [1], the composite Z-score is 0.688 (inactive).

Regarding `CN(C)CCCCNC(=O)[C@H]1C[C@H]2C(=O)NCC(=O)N2[C@H]1c1ccc(O)cc1`, the composite z-score is -0.411 in the assay with Albumin (Bos taurus); -0.368 in [2]; -0.13 in [3]; 0.712 in [4]; 0.0967 in assay [5]; -0.537 in [6]. Moreover, the composite z-score in the assay on Sam68 (KHDRBS1) was -0.714; in assay [7], 0.367; in assay [8] it was 0.342. The composite Z-score in [1] was 0.312 (inactive).

Turning to `C=CCNC(=O)[C@H]1[C@@H]2C(=O)O[C@@H](c3ccccc3)[C@@H](c3ccccc3)N2[C@@H](c2ccccc2OCCO)[C@]12C(=O)N(C(=O)OCCOC)c1ccc(C#Cc3ccc(OC)cc3)cc12`, the composite z-score with Albumin (Bos taurus) was 0.621; in assay [2] it was -0.0613; in assay [3], -0.146; in assay [4], 0.609; in assay [5], 1.94; in assay [6] it was 1.1. Also, the composite z-score is 1.24 in the assay on Sam68 (KHDRBS1), 0.0718 in assay [7] and 1.11 in assay [8]. Moreover, the composite Z-score in assay [1] is -0.0052 (inactive).

Regarding `CCCNC(=O)[C@@]1(Sc2ccc(C)cc2)CC(=O)N(Cc2ccccc2Cl)[C@@H]1c1ccc(CO)cc1I`, the composite z-score in the assay with Albumin (Bos taurus) is -0.266; in assay [2], 0.965; in assay [3] it was -0.0836; in assay [4] it was 0.529; in [5] it was 0.649; in assay [6], -0.0685. For the same molecule, the composite z-score with Sam68 (KHDRBS1) was -0.169; in [7] it was -1.56; in assay [8] it was 0.0737. For the same molecule, the composite Z-score in assay [1] was -0.588 (inactive).

As to `Cc1ccc(S[C@]2(C(=O)NCC(F)(F)F)CC(=O)N(Cc3ccccc3C(F)(F)F)[C@@H]2c2ccc(CO)cc2)cc1`, the composite z-score with Albumin (Bos taurus) was -0.0912; in assay [2], -0.233; in [3] it was -0.0861; in assay [4] it was 0.653; in assay [5], 1.24; in [6] it was 1.26. Besides, the composite z-score was -0.556 in the assay with Sam68 (KHDRBS1), -1.45 in assay [7] and -0.87 in [8]. Moreover, in assay [1], the composite Z-score is 0.0348 (inactive).

As to `COC(=O)[C@H](Cc1ccccc1)N1CC2=CCCC=C[C@@H]2[C@H]1[C@H](O)Cc1ccccc1`, the composite z-score in the assay with Albumin (Bos taurus) was 0.0618; in [2], 0.17; in [3], -0.118; in assay [4] it was 0.708; in assay [5], 0.25; in assay [6], 0.368. The results for the composite z-score (with Sam68 (KHDRBS1); in [7]; in assay [8]) were 0.374, 0.204 and 0.854, respectively. Also, the composite Z-score in assay [1] is 0.495 (inactive).

For the molecule `CC(C)NC(=O)[C@@H]1c2ccccc2C(=O)N(Cc2ccccc2C(F)(F)F)[C@H]1c1ccc(CO)cc1`, the composite z-score with Albumin (Bos taurus) was -0.273; in [2], -0.0144; in assay [3], -0.0901; in assay [4], 0.726; in [5], 0.725; in assay [6], 0.647. For the same molecule, the composite z-score in the assay with Sam68 (KHDRBS1) is -0.0631; in assay [7] it was -0.585; in [8] it was -0.329. The composite Z-score in [1] is -0.483 (inactive).

With `COC(=O)C1=CC(CCCO)=CC(c2cccs2)N(Cc2cc3c(cc2Br)OCO3)C=C1C(=O)OC` (stereo not given), the composite z-score is 0.739 with Albumin (Bos taurus); 0.062 in [2]; -0.0645 in [3]; 0.769 in assay [4]; 2.43 in [5]; 0.0385 in [6]. Besides, the composite z-score in the assay on Sam68 (KHDRBS1) was found to be 1.3; in assay [7] it was 0.249; in [8] it was 1.21. In assay [1], the composite Z-score is 1.26 (inactive).

Regarding `CC(C)C[C@H]1NC(=O)C([C@@H](C)OCc2ccccc2)NC(=O)[C@@]23C(=O)N[C@@H](Cc4ccccc4)C2[C@H](C)[C@@]2(C)O[C@H]2C3/C=C/C/C=C\CNC1=O` (stereo not given in full), the composite z-score with Albumin (Bos taurus) was 0.616; in assay [2] it was 0.2; in [3] it was -0.0148; in assay [4] it was 0.412; in [5] it was 1.51; in assay [6], 0.653. For the same molecule, the composite z-score came to 1.3 with Sam68 (KHDRBS1), 0.736 in [7] and 0.234 in [8]. The composite Z-score in assay [1] is 0.0578 (inactive).

Consider `COc1ccc([Si](C)(C)[C@H]2[C@H](CC(=O)N3Cc4ccccc4C[C@H]3CO)O[C@@]3(C(=O)N(c4ccccc4)c4ccccc43)[C@@H]2C)cc1`, for which the composite z-score with Albumin (Bos taurus) is 0.622; in assay [2], 0.204; in assay [3], -0.126; in assay [4] it was 0.306; in assay [5], 0.994; in assay [6] it was 0.374. In addition, the composite z-score in the assay on Sam68 (KHDRBS1) amounted to 1.29; in assay [7], 1.22; in [8] it was 1.09. In assay [1], the composite Z-score is 0.319 (inactive).

Consider `CC(C)(C)OC(=O)CC[C@@]1(C(=O)NCCN2CCOCC2)N=C(c2ccc(OCCCO)cc2)O[C@@H]1c1ccccc1CN=[N+]=[N-]`, for which the composite z-score with Albumin (Bos taurus) is 0.812; in assay [2], 0.0488; in [3] it was -0.112; in assay [4], 0.245; in [5], 1.17; in assay [6], 0.59. In addition, the figures for the composite z-score (in the assay on Sam68 (KHDRBS1); in assay [7]; in assay [8]) were 0.696, -0.743 and 1.08, respectively. Moreover, the composite Z-score in assay [1] was 2.03 (inactive).

Take `C=CCC(OC(C)=O)[C@@H]1[C@@H](N(Cc2cccc3ccccc23)C(=O)Cc2ccc(OC)cc2)c2cc(OCCCO)ccc2N1C(=O)Cc1ccc2ccccc2c1` (stereo not given in full): the composite z-score with Albumin (Bos taurus) was -0.0328; in assay [2], -0.0584; in [3], -0.159; in assay [4], 0.0435; in [5], 1.17; in [6] it was 0.078. For the same molecule, the composite z-score is -0.0489 in the assay on Sam68 (KHDRBS1), 0.116 in assay [7] and -0.154 in assay [8]. The composite Z-score in assay [1] is 0.181 (inactive).

With `CCCCN1CC=CC23O[C@@H]4/C=C\CCCOC(=O)C4[C@H]2C(=O)N(C(CO)C(C)C)[C@@H]3C1=O` (stereo not given in full), the composite z-score is -0.745 with Albumin (Bos taurus); -0.0339 in [2]; -0.0504 in assay [3]; 0.781 in [4]; 0.0745 in [5]; -0.158 in assay [6]. Besides, the values for the composite z-score (in the assay on Sam68 (KHDRBS1); in assay [7]; in assay [8]) were 0.239, -0.0768 and -0.592, respectively. In addition, the composite Z-score in [1] was -0.108 (inactive).

With `C=CCC(OC(C)=O)[C@@H]1[C@@H](N(Cc2cccc3ccccc23)C(=O)Cc2ccc(OC)cc2)c2cc(OCCCO)ccc2N1C(=O)c1ccc2ccccc2c1` (stereo not given in full), the composite z-score with Albumin (Bos taurus) was 0.226; in [2], 0.0232; in [3], -0.143; in assay [4], 0.331; in assay [5], 0.481; in assay [6], -0.0588. Besides, the composite z-score in the assay with Sam68 (KHDRBS1) was -0.278; in [7], 0.0839; in [8], 0.0699. Besides, in assay [1], the composite Z-score is -0.0662 (inactive).

Turning to `CC[C@@H]1C=C(C(=O)O)[C@H](c2ccc(OC)cc2)N1S(=O)(=O)c1ccc(C)cc1`, the composite z-score was 0.493 with Albumin (Bos taurus); -0.061 in assay [2]; -0.173 in [3]; 0.852 in [4]; 2.55 in [5]; -0.388 in [6]. In addition, the composite z-score in the assay on Sam68 (KHDRBS1) is -0.815; in assay [7], -0.377; in assay [8], -0.0828. The composite Z-score in assay [1] was 0.112 (inactive).

The values are drawn from PubChem BioAssay.
